Results reported in paper PMC7862700, “An all-to-all approach to the identification of sequence-specific readers for epigenetic DNA modifications on cytosine”.

Assays:
Experiment in all cases: DAPPL (digital affinity profiling via proximity ligation, sequencing); 10 mM Tris-HCl pH 7.5, 50 mM NaCl, 1 mM DTT, 4% glycerol, room temperature, 30 min; GST-TFs on glutathione beads, 16-mer random dsDNA library, 0.1% formaldehyde crosslink after washing; high values mean tight binding
[1] = target: T1, FEV (Homo sapiens, UniProt Q99581 1-238); conditions: protein: recombinant; tags: N-terminal GST; dsDNA, one strand shown
T1 sequence: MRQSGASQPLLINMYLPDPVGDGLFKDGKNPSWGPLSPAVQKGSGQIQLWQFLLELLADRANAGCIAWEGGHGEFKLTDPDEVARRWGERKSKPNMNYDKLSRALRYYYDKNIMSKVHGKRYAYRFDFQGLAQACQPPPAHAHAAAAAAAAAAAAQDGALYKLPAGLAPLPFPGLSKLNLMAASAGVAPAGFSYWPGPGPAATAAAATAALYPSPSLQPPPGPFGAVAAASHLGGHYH
How it was run: (§1)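 Binding signal is each hexamer's read frequency for a factor divided by its frequency in the tag-only sample. The factors were GST-fused human transcription factors from yeast, captured on glutathione beads, DNA-barcoded and pooled with that sample. Pools were incubated with 200 nmole of a random double-stranded 16-mer DNA library in Tris/NaCl/DTT/glycerol buffer at room temperature for 30 min, then washed, crosslinked with 0.1% formaldehyde, proximity-ligated with BsaI/T4 ligase (1 h, 37 °C), PCR-amplified and sequenced on an Illumina NextSeq500.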

[2] = target: ETV5 (Homo sapiens, UniProt P41161 1-510); conditions: protein: recombinant; tags: N-terminal GST; dsDNA, one strand shown
How it was run: as §1

[3] = target: HSF1 (Homo sapiens, UniProt Q00613 1-529); conditions: protein: recombinant; tags: N-terminal GST; chain copies: 3; dsDNA, one strand shown
How it was run: as §1

[4] = target: T2, SPIC (Homo sapiens, UniProt Q8N5J4 1-248); conditions: protein: recombinant; tags: N-terminal GST; dsDNA, one strand shown
T2 sequence: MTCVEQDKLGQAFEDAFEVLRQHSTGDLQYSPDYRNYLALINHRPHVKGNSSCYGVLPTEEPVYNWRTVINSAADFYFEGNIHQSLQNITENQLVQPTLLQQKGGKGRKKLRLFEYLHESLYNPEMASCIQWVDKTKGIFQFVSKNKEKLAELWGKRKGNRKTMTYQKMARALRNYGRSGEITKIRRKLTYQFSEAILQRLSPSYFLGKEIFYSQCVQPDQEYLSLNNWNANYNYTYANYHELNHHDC
How it was run: as §1

[5] = target: ELF4 (Homo sapiens, UniProt Q99607 1-663); conditions: protein: recombinant; tags: N-terminal GST; dsDNA, one strand shown
How it was run: as §1

[6] = target: T3, ELK4 (Homo sapiens, UniProt P28324-2 1-405); conditions: protein: recombinant; tags: N-terminal GST; dsDNA, one strand shown
T3 sequence: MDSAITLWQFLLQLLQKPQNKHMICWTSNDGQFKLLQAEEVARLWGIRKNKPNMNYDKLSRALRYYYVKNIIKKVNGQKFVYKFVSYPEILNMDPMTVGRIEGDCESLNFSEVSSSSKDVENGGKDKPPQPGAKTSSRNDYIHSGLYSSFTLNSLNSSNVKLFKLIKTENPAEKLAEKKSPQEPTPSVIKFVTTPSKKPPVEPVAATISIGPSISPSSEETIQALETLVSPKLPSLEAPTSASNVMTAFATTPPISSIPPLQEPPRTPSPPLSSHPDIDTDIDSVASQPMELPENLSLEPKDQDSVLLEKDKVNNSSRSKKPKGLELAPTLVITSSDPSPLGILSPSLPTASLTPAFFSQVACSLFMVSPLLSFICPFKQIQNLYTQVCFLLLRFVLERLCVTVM
How it was run: as §1

[7] = target: T4, ETV2 (Homo sapiens, UniProt O00321 1-342); conditions: protein: recombinant; tags: N-terminal GST; dsDNA, one strand shown
T4 sequence: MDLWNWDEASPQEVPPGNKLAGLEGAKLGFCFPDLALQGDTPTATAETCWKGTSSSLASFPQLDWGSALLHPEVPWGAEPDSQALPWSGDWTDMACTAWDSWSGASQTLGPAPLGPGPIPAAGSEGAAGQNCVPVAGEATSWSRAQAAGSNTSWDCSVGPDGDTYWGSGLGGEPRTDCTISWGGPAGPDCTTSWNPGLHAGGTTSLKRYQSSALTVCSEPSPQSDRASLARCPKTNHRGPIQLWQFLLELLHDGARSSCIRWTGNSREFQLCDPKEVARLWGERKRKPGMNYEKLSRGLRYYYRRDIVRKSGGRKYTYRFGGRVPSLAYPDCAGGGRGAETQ
How it was run: as §1

[8] = target: T5, ELF3 (Homo sapiens, UniProt P78545 1-371); conditions: protein: recombinant; tags: N-terminal GST; dsDNA, one strand shown
T5 sequence: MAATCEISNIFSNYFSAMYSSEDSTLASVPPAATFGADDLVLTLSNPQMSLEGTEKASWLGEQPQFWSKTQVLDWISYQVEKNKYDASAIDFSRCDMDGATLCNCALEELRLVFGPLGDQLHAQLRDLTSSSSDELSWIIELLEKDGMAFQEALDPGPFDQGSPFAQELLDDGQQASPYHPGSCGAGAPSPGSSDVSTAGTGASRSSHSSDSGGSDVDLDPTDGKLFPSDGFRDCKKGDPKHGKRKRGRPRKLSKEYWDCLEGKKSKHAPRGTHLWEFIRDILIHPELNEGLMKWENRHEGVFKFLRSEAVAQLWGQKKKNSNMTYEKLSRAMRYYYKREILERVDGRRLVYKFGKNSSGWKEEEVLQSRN
How it was run: as §1

[9] = target: CRX (Homo sapiens, UniProt O43186 1-299); conditions: protein: recombinant; tags: N-terminal GST; dsDNA, one strand shown
How it was run: as §1

[10] = target: ETV1 (Homo sapiens, UniProt P50549 1-477); conditions: protein: recombinant; tags: N-terminal GST; dsDNA, one strand shown
How it was run: as §1

[11] = target: T6, ERF (Homo sapiens, UniProt P50548 1-548); conditions: protein: recombinant; tags: N-terminal GST; dsDNA, one strand shown
T6 sequence: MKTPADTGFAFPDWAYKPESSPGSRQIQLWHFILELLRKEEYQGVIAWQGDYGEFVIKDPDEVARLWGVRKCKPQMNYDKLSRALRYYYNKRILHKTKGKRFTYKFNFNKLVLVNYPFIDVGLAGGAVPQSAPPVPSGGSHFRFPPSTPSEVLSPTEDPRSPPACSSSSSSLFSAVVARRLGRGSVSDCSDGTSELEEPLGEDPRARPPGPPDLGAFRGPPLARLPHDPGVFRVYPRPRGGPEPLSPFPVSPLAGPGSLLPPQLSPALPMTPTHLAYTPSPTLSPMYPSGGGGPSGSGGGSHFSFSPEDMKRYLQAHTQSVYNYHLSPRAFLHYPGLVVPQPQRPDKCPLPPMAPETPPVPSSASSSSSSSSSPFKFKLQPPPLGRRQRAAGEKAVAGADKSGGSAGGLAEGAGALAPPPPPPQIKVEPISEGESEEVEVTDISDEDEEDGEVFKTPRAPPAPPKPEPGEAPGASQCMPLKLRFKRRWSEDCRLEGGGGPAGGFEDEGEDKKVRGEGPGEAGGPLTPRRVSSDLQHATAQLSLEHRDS
How it was run: as §1

[12] = target: T7, ETV3L (Homo sapiens, UniProt Q6ZN32 1-361); conditions: protein: recombinant; tags: N-terminal GST; dsDNA, one strand shown
T7 sequence: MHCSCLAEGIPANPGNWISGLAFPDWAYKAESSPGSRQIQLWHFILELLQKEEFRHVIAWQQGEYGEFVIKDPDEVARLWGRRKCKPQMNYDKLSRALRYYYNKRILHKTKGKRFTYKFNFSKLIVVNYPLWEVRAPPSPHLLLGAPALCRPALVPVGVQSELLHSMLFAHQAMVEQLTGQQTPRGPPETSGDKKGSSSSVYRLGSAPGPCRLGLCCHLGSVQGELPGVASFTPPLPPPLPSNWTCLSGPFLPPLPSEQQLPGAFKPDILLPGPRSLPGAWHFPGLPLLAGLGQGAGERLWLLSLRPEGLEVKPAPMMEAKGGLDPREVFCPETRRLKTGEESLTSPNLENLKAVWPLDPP
How it was run: as §1

[13] = target: T8, ETS2 (Homo sapiens, UniProt P15036 1-469); conditions: protein: recombinant; tags: N-terminal GST; dsDNA, one strand shown
T8 sequence: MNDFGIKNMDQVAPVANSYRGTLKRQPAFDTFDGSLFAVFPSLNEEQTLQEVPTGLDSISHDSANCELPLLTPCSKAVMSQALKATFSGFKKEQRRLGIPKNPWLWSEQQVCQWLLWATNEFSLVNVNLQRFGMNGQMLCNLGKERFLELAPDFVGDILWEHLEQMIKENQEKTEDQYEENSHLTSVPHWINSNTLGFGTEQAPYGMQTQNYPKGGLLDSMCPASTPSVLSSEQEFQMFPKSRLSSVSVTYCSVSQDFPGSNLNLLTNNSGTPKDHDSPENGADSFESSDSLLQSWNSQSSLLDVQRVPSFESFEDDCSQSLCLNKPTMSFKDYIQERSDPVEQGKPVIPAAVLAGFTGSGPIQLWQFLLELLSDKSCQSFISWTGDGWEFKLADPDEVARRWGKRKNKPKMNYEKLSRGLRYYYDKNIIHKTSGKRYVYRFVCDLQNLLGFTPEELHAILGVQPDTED
How it was run: as §1

[14] = target: T9, SPDEF (Homo sapiens, UniProt O95238 1-335); conditions: protein: recombinant; tags: N-terminal GST; dsDNA, one strand shown
T9 sequence: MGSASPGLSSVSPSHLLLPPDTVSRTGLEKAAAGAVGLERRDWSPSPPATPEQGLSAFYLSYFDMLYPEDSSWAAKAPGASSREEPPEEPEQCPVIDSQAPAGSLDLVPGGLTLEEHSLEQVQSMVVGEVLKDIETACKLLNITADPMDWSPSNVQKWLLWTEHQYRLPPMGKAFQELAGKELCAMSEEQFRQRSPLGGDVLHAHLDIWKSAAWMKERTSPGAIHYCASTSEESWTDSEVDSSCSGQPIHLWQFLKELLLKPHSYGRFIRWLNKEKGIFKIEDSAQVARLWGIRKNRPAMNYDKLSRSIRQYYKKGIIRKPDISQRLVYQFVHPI
How it was run: as §1

[15] = target: T10, ETV7 (Homo sapiens, UniProt Q9Y603 1-341); conditions: protein: recombinant; tags: N-terminal GST; dsDNA, one strand shown
T10 sequence: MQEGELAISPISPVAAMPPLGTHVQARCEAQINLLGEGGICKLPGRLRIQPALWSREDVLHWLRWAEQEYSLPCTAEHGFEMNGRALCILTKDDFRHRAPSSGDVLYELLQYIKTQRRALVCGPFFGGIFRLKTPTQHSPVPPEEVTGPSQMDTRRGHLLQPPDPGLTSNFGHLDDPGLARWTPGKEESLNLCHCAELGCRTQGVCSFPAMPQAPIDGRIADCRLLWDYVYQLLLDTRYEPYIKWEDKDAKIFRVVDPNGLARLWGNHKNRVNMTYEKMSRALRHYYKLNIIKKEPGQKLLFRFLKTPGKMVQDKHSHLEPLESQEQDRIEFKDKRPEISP
How it was run: as §1

[16] = target: T11, ELF5 (Homo sapiens, UniProt Q9UKW6-2 1-255); conditions: protein: recombinant; tags: N-terminal GST; dsDNA, one strand shown
T11 sequence: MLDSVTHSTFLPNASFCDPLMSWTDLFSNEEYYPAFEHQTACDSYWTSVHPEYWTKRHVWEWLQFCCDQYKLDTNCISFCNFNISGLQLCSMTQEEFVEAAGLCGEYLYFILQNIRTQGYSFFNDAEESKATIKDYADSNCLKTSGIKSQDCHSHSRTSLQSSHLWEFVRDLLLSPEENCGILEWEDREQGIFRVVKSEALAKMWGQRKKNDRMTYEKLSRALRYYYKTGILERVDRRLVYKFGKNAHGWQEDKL
How it was run: as §1

[17] = target: T12, ETV3 (Homo sapiens, UniProt P41162-2 1-143); conditions: protein: recombinant; tags: N-terminal GST; dsDNA, one strand shown
T12 sequence: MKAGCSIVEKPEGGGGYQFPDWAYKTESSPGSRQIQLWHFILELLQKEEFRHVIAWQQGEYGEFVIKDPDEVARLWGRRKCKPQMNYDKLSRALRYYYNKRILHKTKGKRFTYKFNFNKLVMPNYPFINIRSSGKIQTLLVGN
How it was run: as §1

[18] = target: ETV6 (Homo sapiens, UniProt P41212 1-452); conditions: protein: recombinant; tags: N-terminal GST; dsDNA, one strand shown
How it was run: as §1

Chain of HSF1 (Q00613 whole entry): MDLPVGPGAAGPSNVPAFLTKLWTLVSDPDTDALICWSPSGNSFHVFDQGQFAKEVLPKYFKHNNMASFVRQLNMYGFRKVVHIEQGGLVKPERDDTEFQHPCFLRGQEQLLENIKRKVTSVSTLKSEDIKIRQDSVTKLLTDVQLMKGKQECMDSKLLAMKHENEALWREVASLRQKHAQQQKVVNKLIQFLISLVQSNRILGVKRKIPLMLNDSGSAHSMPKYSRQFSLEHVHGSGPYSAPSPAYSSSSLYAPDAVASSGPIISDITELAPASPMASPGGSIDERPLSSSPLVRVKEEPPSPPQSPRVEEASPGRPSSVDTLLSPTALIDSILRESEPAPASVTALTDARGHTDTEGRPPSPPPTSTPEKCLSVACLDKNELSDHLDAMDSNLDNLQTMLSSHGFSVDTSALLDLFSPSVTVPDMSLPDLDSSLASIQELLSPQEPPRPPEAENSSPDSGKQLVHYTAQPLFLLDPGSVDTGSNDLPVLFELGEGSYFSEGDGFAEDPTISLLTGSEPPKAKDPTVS
Chain of ELF4 (Q99607 whole entry): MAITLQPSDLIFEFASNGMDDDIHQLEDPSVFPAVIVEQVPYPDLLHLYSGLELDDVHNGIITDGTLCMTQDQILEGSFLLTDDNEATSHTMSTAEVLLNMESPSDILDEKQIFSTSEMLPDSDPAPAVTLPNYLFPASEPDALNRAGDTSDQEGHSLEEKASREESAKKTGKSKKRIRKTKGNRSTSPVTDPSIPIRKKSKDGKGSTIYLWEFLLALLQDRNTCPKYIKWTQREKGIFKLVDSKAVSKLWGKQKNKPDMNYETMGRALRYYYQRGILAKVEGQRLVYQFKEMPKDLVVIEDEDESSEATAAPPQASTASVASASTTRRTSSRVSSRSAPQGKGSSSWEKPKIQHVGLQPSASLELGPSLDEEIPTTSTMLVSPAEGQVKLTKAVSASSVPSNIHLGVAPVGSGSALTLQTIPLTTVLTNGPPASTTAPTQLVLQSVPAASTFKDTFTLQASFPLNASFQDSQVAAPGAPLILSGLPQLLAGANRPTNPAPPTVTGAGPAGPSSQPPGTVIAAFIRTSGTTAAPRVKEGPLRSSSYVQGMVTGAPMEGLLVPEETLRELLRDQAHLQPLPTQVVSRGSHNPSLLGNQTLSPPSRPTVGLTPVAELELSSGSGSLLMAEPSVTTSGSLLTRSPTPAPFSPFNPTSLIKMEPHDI
Chain of ETV6 (P41212 whole entry): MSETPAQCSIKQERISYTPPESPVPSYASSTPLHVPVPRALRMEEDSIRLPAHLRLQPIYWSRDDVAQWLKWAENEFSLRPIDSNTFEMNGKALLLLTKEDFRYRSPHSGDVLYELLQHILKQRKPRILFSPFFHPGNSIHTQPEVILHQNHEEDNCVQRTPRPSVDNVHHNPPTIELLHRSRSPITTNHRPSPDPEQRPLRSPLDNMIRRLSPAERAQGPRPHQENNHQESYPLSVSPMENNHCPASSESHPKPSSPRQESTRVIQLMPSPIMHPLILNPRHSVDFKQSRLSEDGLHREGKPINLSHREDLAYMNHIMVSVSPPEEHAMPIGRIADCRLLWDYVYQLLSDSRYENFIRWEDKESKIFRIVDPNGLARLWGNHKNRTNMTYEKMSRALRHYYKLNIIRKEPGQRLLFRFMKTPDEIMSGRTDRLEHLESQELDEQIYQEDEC
Chain of ETV5 (P41161 whole entry): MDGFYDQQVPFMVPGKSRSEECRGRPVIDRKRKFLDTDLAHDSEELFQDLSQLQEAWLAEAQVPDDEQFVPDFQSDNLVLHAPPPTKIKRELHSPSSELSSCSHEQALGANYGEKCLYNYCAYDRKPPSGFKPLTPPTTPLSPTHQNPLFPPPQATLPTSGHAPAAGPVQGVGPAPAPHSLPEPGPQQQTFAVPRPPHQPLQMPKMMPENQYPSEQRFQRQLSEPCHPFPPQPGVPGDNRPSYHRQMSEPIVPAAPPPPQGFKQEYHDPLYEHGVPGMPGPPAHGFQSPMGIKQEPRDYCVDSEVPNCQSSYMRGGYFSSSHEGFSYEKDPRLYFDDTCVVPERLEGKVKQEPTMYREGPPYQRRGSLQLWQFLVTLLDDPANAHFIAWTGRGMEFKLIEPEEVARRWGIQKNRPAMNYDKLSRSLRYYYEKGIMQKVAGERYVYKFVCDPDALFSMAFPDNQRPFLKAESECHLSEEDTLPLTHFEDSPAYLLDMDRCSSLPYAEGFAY
Chain of CRX (O43186 whole entry): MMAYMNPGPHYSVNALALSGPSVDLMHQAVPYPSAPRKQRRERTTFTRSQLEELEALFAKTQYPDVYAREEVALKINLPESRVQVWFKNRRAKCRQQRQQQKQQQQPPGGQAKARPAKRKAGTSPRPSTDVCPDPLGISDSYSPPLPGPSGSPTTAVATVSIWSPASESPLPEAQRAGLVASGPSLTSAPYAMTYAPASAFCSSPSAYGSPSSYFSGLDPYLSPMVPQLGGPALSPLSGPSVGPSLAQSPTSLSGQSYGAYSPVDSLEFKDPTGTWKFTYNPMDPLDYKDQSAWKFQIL
Chain of ETV1 (P50549 whole entry): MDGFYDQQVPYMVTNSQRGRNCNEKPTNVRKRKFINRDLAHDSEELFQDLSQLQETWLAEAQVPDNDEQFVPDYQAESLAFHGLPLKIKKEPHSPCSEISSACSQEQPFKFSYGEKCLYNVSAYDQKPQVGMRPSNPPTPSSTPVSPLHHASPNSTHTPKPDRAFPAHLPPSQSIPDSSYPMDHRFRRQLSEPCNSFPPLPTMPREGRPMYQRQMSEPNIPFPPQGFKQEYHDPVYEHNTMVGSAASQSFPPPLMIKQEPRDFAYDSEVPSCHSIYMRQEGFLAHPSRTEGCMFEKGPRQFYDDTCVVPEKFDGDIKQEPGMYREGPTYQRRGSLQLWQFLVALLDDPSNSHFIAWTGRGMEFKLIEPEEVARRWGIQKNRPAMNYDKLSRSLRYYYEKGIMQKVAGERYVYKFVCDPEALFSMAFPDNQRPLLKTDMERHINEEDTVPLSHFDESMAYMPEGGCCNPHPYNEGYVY

CTTTAT
binding signal [1]: 1.17 fold enrichment (6-mer frequency, TF over GST control) | binding signal [2]: 1.21 fold enrichment (6-mer frequency, TF over GST control) | binding signal [3]: 1.23 fold enrichment (6-mer frequency, TF over GST control) | binding signal [4]: 1.21 fold enrichment (6-mer frequency, TF over GST control) | binding signal [5]: 1.19 fold enrichment (6-mer frequency, TF over GST control) | binding signal [6]: 1.29 fold enrichment (6-mer frequency, TF over GST control) | binding signal [7]: 1.29 fold enrichment (6-mer frequency, TF over GST control) | binding signal [8]: 1.21 fold enrichment (6-mer frequency, TF over GST control) | binding signal [9]: 1.65 fold enrichment (6-mer frequency, TF over GST control) | binding signal [10]: 1.22 fold enrichment (6-mer frequency, TF over GST control) | binding signal [11]: 1.08 fold enrichment (6-mer frequency, TF over GST control) | binding signal [12]: 1.22 fold enrichment (6-mer frequency, TF over GST control) | binding signal [13]: 1.29 fold enrichment (6-mer frequency, TF over GST control) | binding signal [14]: 1.14 fold enrichment (6-mer frequency, TF over GST control) | binding signal [15]: 1.31 fold enrichment (6-mer frequency, TF over GST control) | binding signal [16]: 1.13 fold enrichment (6-mer frequency, TF over GST control) | binding signal [17]: 1.19 fold enrichment (6-mer frequency, TF over GST control) | binding signal [18]: 1.23 fold enrichment (6-mer frequency, TF over GST control)
